In PubChem BioAssay (Tox21):
Records with an inconclusive call do not appear. The source made the active and inactive calls. Calls follow the shape of the full dose curve.

Molecular target: Estrogen receptor (Homo sapiens) (UniProt P03372)
Assay: qHTS assay to identify small molecule agonists of the estrogen receptor alpha (ER-alpha) signaling pathway in the presence of an antagonist (AID 1259383); also: top concentration of the series differs between compounds; nearly all actives have a fitted effect of over 15% in size
Settings: VM7Luc4E2 cells, ERE-luciferase, +ICI-182,780, 22 h; series mostly up to 92.4 µM; activation: at the top concentration
In short: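 Cells are hormone-deprived for 5 days (charcoal-stripped FBS, no phenol red), plated for 24hr, spiked with 10.0nM ICI-182,780, then dosed at 15 concentrations. After 22hr at 37C, ONE-Glo luminescence reports ERE-luciferase activity.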
% is scaled to controls: 0 for no effect and ±100 for the full control effect.

Sequence of Estrogen receptor (Homo sapiens) (P03372 whole entry, looked up): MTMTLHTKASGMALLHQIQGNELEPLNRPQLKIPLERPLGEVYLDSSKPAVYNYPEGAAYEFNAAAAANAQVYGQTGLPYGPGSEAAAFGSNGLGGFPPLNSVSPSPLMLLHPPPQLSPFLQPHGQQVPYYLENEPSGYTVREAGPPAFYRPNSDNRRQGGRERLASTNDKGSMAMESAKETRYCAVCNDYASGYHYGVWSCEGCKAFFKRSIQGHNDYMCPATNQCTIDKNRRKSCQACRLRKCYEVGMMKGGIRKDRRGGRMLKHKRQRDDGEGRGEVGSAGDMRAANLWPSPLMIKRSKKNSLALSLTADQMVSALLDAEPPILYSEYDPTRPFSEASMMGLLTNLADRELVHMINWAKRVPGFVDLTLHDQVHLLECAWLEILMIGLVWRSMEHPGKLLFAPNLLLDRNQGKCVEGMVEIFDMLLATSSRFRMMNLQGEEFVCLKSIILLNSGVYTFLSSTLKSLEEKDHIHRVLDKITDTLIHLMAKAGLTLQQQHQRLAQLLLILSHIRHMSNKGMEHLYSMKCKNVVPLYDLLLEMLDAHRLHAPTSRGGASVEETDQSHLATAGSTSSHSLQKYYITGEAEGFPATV

| SMILES | activation |
| --- | --- |
| COc1cc2c(cc1OC)CN(C(=O)[C@H](C)N[C@@H](CCc1ccccc1)C(=O)O)[C@H](C(=O)O)C2 | -0.626% [at 42.5 µM] (inactive) |
| O=C(Cn1ccnc1[N+](=O)[O-])NCc1ccccc1 | 0.856% [at 42.5 µM] (inactive) |
| COC(=O)/C=C\C(=O)O | -1.88% (inactive) |
| CCCCOC(=O)C(C)O (stereo unspecified) | 1.17% (inactive) |
| N#CCC(=O)NN | 0.217% [at 42.5 µM] (inactive) |
| Cc1cc(C)c(C(=O)O)c(C)c1 | 0.791% (inactive) |
| CCOc1cccc(N)c1 | 0.857% (inactive) |
| O=C(CCCl)NCCc1ccccc1 | 0.75% [at 42.5 µM] (inactive) |
| CC(=O)C1C(=O)C=C(C)OC1=O (stereo unspecified) | -0.81% (inactive) |
| CCOc1ccccc1OCC1CNCCO1 (stereo unspecified) | -0.263% [at 42.5 µM] (inactive) |
| CC1(C)O[C@H]2CC(=O)OC[C@]23[C@H]2CC[C@@]4(C)[C@H](c5ccoc5)OC(=O)[C@H]5O[C@]54[C@]2(C)C(=O)C[C@@H]13 | 0.362% [at 42.5 µM] (inactive) |
| CCO[Si](CC)(OCC)OCC | -0.923% (inactive) |
| CC(=O)CCc1ccc(OC(C)=O)cc1 | -0.487% (inactive) |
| CCCCCCC1(C)CCC(=O)O1 (stereo unspecified) | 0.494% (inactive) |
| O=C(O)[C@H](O)c1ccccc1 | -0.316% [at 42.5 µM] (inactive) |
| C=CC/C=C/C | 1.01% (inactive) |
| CCC(C)C(=O)OCCc1ccccc1 (stereo unspecified) | -0.79% (inactive) |
| COP(=O)(O)OP(=O)(O)OC | 2.81% (inactive) |
| O=C(O)c1cc2ccccc2nc1C(=O)O | -1.02% (inactive) |

| SMILES | activation |
| --- | --- |
| COc1cc(/C=C/C(N)=O)cc(OC)c1OC | -0.561% [at 42.5 µM] (inactive) |
| COC(=O)c1cc(Cl)cc(Cl)c1 | -0.0294% (inactive) |
| O=C1c2ccccc2C(=O)c2cc(Cl)ccc21 | 1.09% [at 8.39 µM] (inactive) |
| CO[C@@]1(NC(=O)Cc2cccs2)C(=O)N2C(C(=O)O)=C(COC(N)=O)CS[C@@H]21 | -0.548% [at 42.5 µM] (inactive) |
| C[C@H]1[C@@H](c2ccccc2)NC(=O)N1C | 1.31% (inactive) |
| CC/C=C\CCOC(=O)c1ccccc1O | 3.46% (inactive) |
| Cc1ccccc1C(N)=O | 0.365% (inactive) |
| OC1OCCOC1O (stereo unspecified) | -0.861% (inactive) |
| C/C=C(\C)C(C)=O | -1.6% (inactive) |
| COC(=O)c1ccccc1C(=O)O | 0.965% (inactive) |
| CC(C)c1ccc(C=O)cc1 | 0.582% (inactive) |
| CCC/C=C(\C=O)CC | -2.05% (inactive) |
| CSc1cnccn1 | -0.893% (inactive) |
| CCOC(=O)CC1(C)OCC(C)O1 (stereo unspecified) | -0.367% (inactive) |
| CC(=O)CC(=O)OC(C)(C)C | -1.41% (inactive) |
| Cc1c(NC(=O)c2cccnc2)c(=O)n(-c2ccccc2)n1C | -0.556% [at 42.5 µM] (inactive) |
| c1ccc(-c2nn[nH]n2)cc1 | 0.155% (inactive) |
| CCCCCCCCCCOC(C)=O | 0.705% (inactive) |

Test system: not listed separately
Assay: qHTS assay to identify small molecule agonists or antagonists of the thyroid stimulating hormone receptor (TSHR) signaling pathway - wild type cell line counter screen (AID 1259384)
Settings: HEK293 wild type, cAMP HTRF counter-screen, active compounds read high; series mostly up to 92.4 µM; cAMP activity change: at the top concentration
In short: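 Counter screen in untransfected Hek293: compounds (15-point titration, triplicate) plus phosphodiesterase inhibitor Ro20-1724 added after 18 h plating; 30 min RT. Intracellular cAMP via competitive d2/cryptate immunoassay, 1 h incubation.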

| SMILES | cAMP activity change |
| --- | --- |
| COc1cc2c(cc1OC)CN(C(=O)[C@H](C)N[C@@H](CCc1ccccc1)C(=O)O)[C@H](C(=O)O)C2 | 4.5% [at 42.5 µM] (inactive) |
| O=C(Cn1ccnc1[N+](=O)[O-])NCc1ccccc1 | -4.52% [at 42.5 µM] (inactive) |
| COC(=O)/C=C\C(=O)O | -5.27% (inactive) |
| CCCCOC(=O)C(C)O (stereo unspecified) | 0.0393% (inactive) |
| N#CCC(=O)NN | -3.41% [at 42.5 µM] (inactive) |
| Cc1cc(C)c(C(=O)O)c(C)c1 | 1.25% (inactive) |
| CCOc1cccc(N)c1 | 6.14% (inactive) |
| O=C(CCCl)NCCc1ccccc1 | -1.86% [at 42.5 µM] (inactive) |
| CC(=O)C1C(=O)C=C(C)OC1=O (stereo unspecified) | -1.26% (inactive) |
| CCOc1ccccc1OCC1CNCCO1 (stereo unspecified) | 1.22% [at 42.5 µM] (inactive) |
| CC1(C)O[C@H]2CC(=O)OC[C@]23[C@H]2CC[C@@]4(C)[C@H](c5ccoc5)OC(=O)[C@H]5O[C@]54[C@]2(C)C(=O)C[C@@H]13 | 4.2% [at 42.5 µM] (inactive) |
| CCO[Si](CC)(OCC)OCC | -5.78% (inactive) |
| CC(=O)CCc1ccc(OC(C)=O)cc1 | -1.17% (inactive) |
| CCCCCCC1(C)CCC(=O)O1 (stereo unspecified) | 1.75% (inactive) |
| O=C(O)[C@H](O)c1ccccc1 | -3.71% [at 42.5 µM] (inactive) |
| C=CC/C=C/C | 3.85% (inactive) |
| CCC(C)C(=O)OCCc1ccccc1 (stereo unspecified) | 3.05% (inactive) |
| COP(=O)(O)OP(=O)(O)OC | -3.12% (inactive) |
| O=C(O)c1cc2ccccc2nc1C(=O)O | 3.46% (inactive) |

| SMILES | cAMP activity change |
| --- | --- |
| COc1cc(/C=C/C(N)=O)cc(OC)c1OC | 9.64% [at 42.5 µM] (inactive) |
| COC(=O)c1cc(Cl)cc(Cl)c1 | -2.92% (inactive) |
| O=C1c2ccccc2C(=O)c2cc(Cl)ccc21 | 2.64% [at 8.39 µM] (inactive) |
| CO[C@@]1(NC(=O)Cc2cccs2)C(=O)N2C(C(=O)O)=C(COC(N)=O)CS[C@@H]21 | -1.92% [at 42.5 µM] (inactive) |
| C[C@H]1[C@@H](c2ccccc2)NC(=O)N1C | -0.176% (inactive) |
| CC/C=C\CCOC(=O)c1ccccc1O | 0.0785% (inactive) |
| Cc1ccccc1C(N)=O | -2.91% (inactive) |
| OC1OCCOC1O (stereo unspecified) | 3.23% (inactive) |
| C/C=C(\C)C(C)=O | -1.12% (inactive) |
| COC(=O)c1ccccc1C(=O)O | 3.18% (inactive) |
| CC(C)c1ccc(C=O)cc1 | -0.644% (inactive) |
| CCC/C=C(\C=O)CC | -2.4% (inactive) |
| CSc1cnccn1 | 0.49% (inactive) |
| CCOC(=O)CC1(C)OCC(C)O1 (stereo unspecified) | -4.92% (inactive) |
| CC(=O)CC(=O)OC(C)(C)C | 2.7% (inactive) |
| Cc1c(NC(=O)c2cccnc2)c(=O)n(-c2ccccc2)n1C | -0.0897% [at 42.5 µM] (inactive) |
| c1ccc(-c2nn[nH]n2)cc1 | -1.67% (inactive) |
| CCCCCCCCCCOC(C)=O | -6.07% (inactive) |

Molecular target: Thyrotropin receptor (Homo sapiens) (UniProt P16473)
Assay: qHTS assay to identify small molecule antagonists of the thyroid stimulating hormone receptor (TSHR) signaling pathway (AID 1259385); also: nearly all actives have a fitted effect of over 20% in size
Settings: TSHR-HEK293 cAMP HTRF, TSH-stimulated antagonist mode; series mostly up to 92.4 µM; activity change, negative = inhibition: at the top concentration
In short: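 Antagonist mode: compound-treated TSHR-expressing HEK293 cells were stimulated with 1.5 ng/mL TSH (final) in presence of Ro20-1724 for 30 min at RT. HTRF cAMP detection after 1 h; each compound tested at 15 concentrations, triplicate.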

Sequence of Thyrotropin receptor (Homo sapiens) (P16473 whole entry, looked up): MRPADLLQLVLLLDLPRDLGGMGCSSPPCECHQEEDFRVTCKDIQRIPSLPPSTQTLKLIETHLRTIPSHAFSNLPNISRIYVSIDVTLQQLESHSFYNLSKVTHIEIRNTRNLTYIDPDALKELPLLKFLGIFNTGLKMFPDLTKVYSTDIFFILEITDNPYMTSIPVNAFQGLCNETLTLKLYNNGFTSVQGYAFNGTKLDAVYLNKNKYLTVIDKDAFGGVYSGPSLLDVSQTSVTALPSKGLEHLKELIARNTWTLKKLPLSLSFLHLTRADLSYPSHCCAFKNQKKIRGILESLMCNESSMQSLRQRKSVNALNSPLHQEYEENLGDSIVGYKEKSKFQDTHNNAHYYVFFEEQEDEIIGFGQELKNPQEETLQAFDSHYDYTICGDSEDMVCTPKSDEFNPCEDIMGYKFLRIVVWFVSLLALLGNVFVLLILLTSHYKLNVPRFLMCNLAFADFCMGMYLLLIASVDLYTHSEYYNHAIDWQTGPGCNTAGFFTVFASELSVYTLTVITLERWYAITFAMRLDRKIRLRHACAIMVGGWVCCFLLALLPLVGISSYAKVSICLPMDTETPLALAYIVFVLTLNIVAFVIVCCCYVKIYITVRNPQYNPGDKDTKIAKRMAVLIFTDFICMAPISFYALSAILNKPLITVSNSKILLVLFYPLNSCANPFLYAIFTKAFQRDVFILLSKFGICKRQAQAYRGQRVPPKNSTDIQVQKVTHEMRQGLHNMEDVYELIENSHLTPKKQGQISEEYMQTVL

| SMILES | activity change, negative = inhibition |
| --- | --- |
| COc1cc2c(cc1OC)CN(C(=O)[C@H](C)N[C@@H](CCc1ccccc1)C(=O)O)[C@H](C(=O)O)C2 | -0.418% [at 42.5 µM] (inactive) |
| O=C(Cn1ccnc1[N+](=O)[O-])NCc1ccccc1 | 2.15% [at 42.5 µM] (inactive) |
| COC(=O)/C=C\C(=O)O | -0.463% (inactive) |
| CCCCOC(=O)C(C)O (stereo unspecified) | 0.626% (inactive) |
| N#CCC(=O)NN | 0.0467% [at 42.5 µM] (inactive) |
| Cc1cc(C)c(C(=O)O)c(C)c1 | -5.34% (inactive) |
| CCOc1cccc(N)c1 | -0.333% (inactive) |
| O=C(CCCl)NCCc1ccccc1 | 3.45% [at 42.5 µM] (inactive) |
| CC(=O)C1C(=O)C=C(C)OC1=O (stereo unspecified) | 0.263% (inactive) |
| CCOc1ccccc1OCC1CNCCO1 (stereo unspecified) | 4.55% [at 42.5 µM] (inactive) |
| CC1(C)O[C@H]2CC(=O)OC[C@]23[C@H]2CC[C@@]4(C)[C@H](c5ccoc5)OC(=O)[C@H]5O[C@]54[C@]2(C)C(=O)C[C@@H]13 | -5.43% [at 42.5 µM] (inactive) |
| CCO[Si](CC)(OCC)OCC | -0.0386% (inactive) |
| CC(=O)CCc1ccc(OC(C)=O)cc1 | -1.1% (inactive) |
| CCCCCCC1(C)CCC(=O)O1 (stereo unspecified) | 5.35% (inactive) |
| O=C(O)[C@H](O)c1ccccc1 | -5.18% [at 42.5 µM] (inactive) |
| C=CC/C=C/C | 6.58% (inactive) |
| CCC(C)C(=O)OCCc1ccccc1 (stereo unspecified) | -10.4% (inactive) |
| COP(=O)(O)OP(=O)(O)OC | 0.439% (inactive) |
| O=C(O)c1cc2ccccc2nc1C(=O)O | 2.07% (inactive) |

| SMILES | activity change, negative = inhibition |
| --- | --- |
| COc1cc(/C=C/C(N)=O)cc(OC)c1OC | 0.167% [at 42.5 µM] (inactive) |
| COC(=O)c1cc(Cl)cc(Cl)c1 | 0.489% (inactive) |
| O=C1c2ccccc2C(=O)c2cc(Cl)ccc21 | -1.43% [at 8.39 µM] (inactive) |
| CO[C@@]1(NC(=O)Cc2cccs2)C(=O)N2C(C(=O)O)=C(COC(N)=O)CS[C@@H]21 | -6.02% [at 42.5 µM] (inactive) |
| C[C@H]1[C@@H](c2ccccc2)NC(=O)N1C | -3.43% (inactive) |
| CC/C=C\CCOC(=O)c1ccccc1O | -5.82% (inactive) |
| Cc1ccccc1C(N)=O | -10.9% (inactive) |
| OC1OCCOC1O (stereo unspecified) | 1.95% (inactive) |
| C/C=C(\C)C(C)=O | 4.08% (inactive) |
| COC(=O)c1ccccc1C(=O)O | 3.25% (inactive) |
| CC(C)c1ccc(C=O)cc1 | -0.482% (inactive) |
| CCC/C=C(\C=O)CC | -1.57% (inactive) |
| CSc1cnccn1 | 0.314% (inactive) |
| CCOC(=O)CC1(C)OCC(C)O1 (stereo unspecified) | 1.23% (inactive) |
| CC(=O)CC(=O)OC(C)(C)C | 2.94% (inactive) |
| Cc1c(NC(=O)c2cccnc2)c(=O)n(-c2ccccc2)n1C | 1.56% [at 42.5 µM] (inactive) |
| c1ccc(-c2nn[nH]n2)cc1 | 1.53% (inactive) |
| CCCCCCCCCCOC(C)=O | -0.276% (inactive) |
